# Compound activity deposited in PubChem BioAssay by The Scripps Research Institute Molecular Screening Center.
# M1 ag parental: counter-screen for M1 agonists: effect in parental CHO-K1 cells | Fluo-8 calcium fluorescence; scaled to maximal ATP response, vehicle zero | activation, % at 3 µM | actives 0.48% (n = 360,000); in the data active = activation above about 15%;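 also: untransfected CHO-K1 host cells lacking M1 receptor as counterscreen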
# M1 antag: human M1 muscarinic receptor antagonists, primary screen, CHO-K1 cells, Fluo-8 calcium fluorescence, 1536-well | actives 1.3% (n = 360,000) | inhibition, % at 3 µM | CHO-K1 hM1, ACh EC80 antagonist | Muscarinic acetylcholine receptor M1 (Homo sapiens), P11229;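 active = percent inhibition above its own plate's cutoff, namely the mean of that plate's compound wells plus 3 SD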;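 also: peak over basal fluorescence ratio during 140 s after agonist addition; 0% = ACh EC80 plus DMSO and 100% = DMSO alone without agonist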
# Target sequence (P11229 whole entry, looked up): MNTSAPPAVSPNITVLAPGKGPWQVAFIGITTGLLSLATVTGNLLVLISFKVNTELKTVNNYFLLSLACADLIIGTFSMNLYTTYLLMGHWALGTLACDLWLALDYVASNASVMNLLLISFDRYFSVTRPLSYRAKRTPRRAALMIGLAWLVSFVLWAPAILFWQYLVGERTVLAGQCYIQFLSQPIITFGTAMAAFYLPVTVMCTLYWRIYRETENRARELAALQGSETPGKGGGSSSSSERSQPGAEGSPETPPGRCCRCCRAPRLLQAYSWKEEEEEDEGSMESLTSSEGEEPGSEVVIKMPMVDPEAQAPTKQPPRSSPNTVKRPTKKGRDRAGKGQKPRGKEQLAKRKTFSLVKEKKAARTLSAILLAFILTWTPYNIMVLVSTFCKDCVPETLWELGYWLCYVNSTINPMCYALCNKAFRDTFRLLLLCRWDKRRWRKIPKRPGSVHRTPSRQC
# CHO-K1 Ca antag: M1 antagonist counterscreen hit in parental CHO-K1 cells | actives 0.6% (n = 360,000) | AID 602250 | inhibition, % at 3 µM | ATP-induced calcium, Fluo-8 fluorescence;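 active = inhibition above a per-plate cutoff, the plate's mean sample inhibition plus 3 SD, cut at about 24% in these data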;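 also: 0% = DMSO plus EC80 ATP and 100% = DMSO alone without ATP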
# CHO-K1 Ca PAM: nonselective calcium activators in parental CHO-K1 cells, primary screen, counter-screen for M1 PAM project, cell-based, Fluo-8 calcium fluorescence, full deck, 1536-well | actives 0.02% (n = 360,000) | activation, % at 3 µM | ATP EC20; 0% at ATP EC20, 100% at ATP max | AID 602247, 2012;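 active = activation above the run cutoff, the mean activation of all test compounds plus 3 SD, cut at about 40% in these data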;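 also: peak over basal fluorescence ratio in a 140 s read after ATP addition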
# M1 PAM: human M1 muscarinic receptor positive allosteric modulators, primary screen, CHO-K1 cells, Fluo-8 calcium fluorescence, 1536-well; activation, % at 3 µM; CHO-K1 hM1, ACh EC20; 0% = ACh EC20, 100% = maximal ACh; Muscarinic acetylcholine receptor M1 (Homo sapiens), P11229; actives 0.088% (n = 360,000); in the data active = activation above about 19%, passing the limit was not always enough
# M1 ag: human M1 muscarinic receptor agonists, primary screen, Fluo-8 calcium fluorescence, CHO-K1 cells, HTS; Muscarinic acetylcholine receptor M1 (Homo sapiens), P11229; actives 0.33% (n = 360,000); CHO-K1 hM1, agonist mode; 0% DMSO, 100% acetylcholine EC100; AID 588814, 2011; activation, % at 3 µM;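 active = activation above the run's mean compound activation plus 3 SD, cut at about 16% in these data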;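 also: peak over basal fluorescence ratio within a 140 s kinetic read after compound addition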
# The depositor's hits bear a star. Rows were chosen to be rich in hits. Some 2.4% of all compounds tested hit in one or more screens of this group.
SMILES,M1 ag parental,M1 antag,CHO-K1 Ca antag,CHO-K1 Ca PAM,M1 PAM,M1 ag
COc1ccc(-c2cc(-c3ccccc3O)[nH]n2)cc1OC,0,31*,25*,-9,-8,-3
O=C(NN=C1CCCC1)c1cc(-c2ccc(F)cc2)nc2ccccc12,1,-6,-15,29,7,-3
CCC(=O)c1ccc(N2CCN(C(=O)c3cccs3)CC2)c(F)c1,3,-12,26*,-10,6,-1
CCCCCn1c2c(c(=N)c3ccccc31)CCC2,1,-2,-6,14,5,-8
COc1ccc(/C=C/CN2CCN(CC(C)C)C(CCO)C2)cc1 (stereo unspecified),-1,28*,4,12,-22,-10
Cc1nn(CC(=O)NCCN2CCCCCC2)c(=O)c2nn(-c3ccccc3)c(C)c12,-1,24,-3,-14,-26,-14
CCCOc1ccc(C(=O)NNC(=S)NC(=O)c2ccccc2)cc1,105*,69*,42*,-39,-38,115*
Cc1ccc(OCC(=O)Nc2ccncc2)cc1C,10,6,-15,15,-4,3
Cc1cccc(C)c1C(OCCN(C)C)C1CCCCC1 (stereo unspecified),1,99*,8,3,-26,-8
O=C(Cn1cnc2ccccc21)N1CCc2ccccc21,0,0,28*,-16,14,2
CCOC(=O)N1CCC(NCCNC(=O)c2ccccc2)CC1,1,48*,0,9,-14,53*
CN(CC(O)COc1ccc(OCC(O)CN(C)C2CCCCC2)cc1)C1CCCCC1 (stereo unspecified),0,-15,0,18,6,-5
Cc1ccc(CN2CCC(CNC(=O)C3CCCN(c4ncnc5c4nc4n5CCCCC4)C3)CC2)cc1 (stereo unspecified),1,97*,-24,23,-21,-6
O=C(COc1ccccc1[N+](=O)[O-])Nc1cccc(C(=O)Nc2ccccc2C(=O)O)c1,0,-15,1,3,16,0
COCCC1CCCCN1C(=O)c1ccc(OC2CCN(C(C)=O)CC2)c(OC)c1 (stereo unspecified),0,-3,-8,-2,2,0
Cc1ccc(Cc2c(C)nc3nc(SCC(=O)NCCCN4CCCCC4)nn3c2C)cc1,2,26*,-6,15,-25,-11
COc1ccccc1C(=O)NC(=O)CSc1nnc(C)s1,0,-10,55*,-4,9,-2
COc1ccnc2c1c(=O)n(Cc1cccc(Cl)c1)c(=O)n2C,0,-6,-9,-7,4,-2
O=C(Cn1cnc2ccccc2c1=O)c1ccc2ccccc2c1,1,-7,-2,13,-1,-5
CC1CCCCN1CC(=O)Nc1ccc(Oc2ccccc2)cc1 (stereo unspecified),1,69*,-5,16,-25,-6
COc1ccccc1OCCCCN1CCN(C(c2ccccc2)c2ccccc2)CC1,2,86*,-5,9,-20,-7
O=C(Nc1ncccc1O)c1ccc(Cl)c(S(=O)(=O)N2CCCCC2)c1,0,16,38*,-14,-6,-2
CC(C)C(O)(C#CCN1CCCCC1)c1ccccc1 (stereo unspecified),2,99*,-11,11,-24,-9
CC(=O)c1ccc2c(c1)N(CCCN(C)C)c1ccccc1S2,1,95*,3,2,-25,-7
COc1ccccc1-c1nc2c(c(SCC(=O)N3CCCCC3)n1)Cc1c(CO)cnc(C)c1O2,5,27,4,1,-11,-1
